Inconclusive results are not listed. The source made the active and inactive calls. Calls come from the whole dose curve; as a rule, active = well fitted activation curve with a large enough effect; inconclusive = small, poorly fitted or top-dose-only effect; inactive = no such curve, though single readings can be large or run the other way.
Test: qHTS for Activators of Parkin Expression: LOPAC Validation Assay (FLuc Reporter) (AID 720573;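 note: 0% = DMSO and 100% = positive control compounds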)
Details: Cell line, PRKN promoter firefly luciferase reporter; series mostly up to 46.1 µM; activation: at the top concentration
In short: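 FLuc luminescence read-out from a neuronal line expressing a Parkin-promoter-driven coincidence reporter. Cells treated 24 h at 37 C, 5% CO2 with compounds at 7 concentrations; signal increase normalized to DMSO and positive control.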

| Compound | activation |
| --- | --- |
| O=C(OCCN1CCOCC1)C1(c2ccccc2)CCCCC1 | -5.74% (inactive) |
| CC1CCN(CC[C@H]2CCCN2S(=O)(=O)c2cccc(O)c2)CC1 | 3.47% (inactive) |
| CCCCCCCCCCCCCCCCCCOC[C@H](COP(=O)([O-])OCC[N+](C)(C)C)OC | -48.2% (inactive) |
| O=c1onc2cnc3ccccc3n12 | -0.596% (inactive) |
| COc1cc(C(O)C(=O)O)ccc1O (stereo not drawn) | -6.79% (inactive) |
| O=C(O)C1=CCCNC1 | -2.78% (inactive) |
| CNCCNS(=O)(=O)c1cccc2cnccc12 | 15.1% (inactive) |
| NCCCCN | -5.33% (inactive) |
| CNc1cc(NS(=O)(=O)c2ccc(N)cc2)nc(NC)n1 | -3.22% (inactive) |
| CC(C)(C)c1cc(/C=C(\C#N)C(N)=S)cc(C(C)(C)C)c1O | 7.73% (inactive) |
| CC#CCOC(=O)c1c(C)nc2sc3c(c2c1N)CCC(O)C3 (stereo not drawn) | 11% (inactive) |
| CC(=O)O[C@H]1CC2(C)[C@@H](C[C@@H](O)[C@H]3[C@@]4(C)CC[C@@H](O)[C@@H](C)[C@@H]4CC[C@@]32C)C1=C(CCC=C(C)C)C(=O)O (stereo partly drawn) | -1.16% (inactive) |
| O=c1ccc2c(OCCCCc3ccccc3)c3ccoc3cc2o1 | 0.408% (inactive) |
| C[C@@H](NCCc1ccc(O)cc1)[C@@H](O)c1ccc(O)cc1 | 1.09% (inactive) |
| Cc1cc(Cn2cnc3c2C[C@@H](C(=O)O)N(C(=O)C(c2ccccc2)c2ccccc2)C3)ccc1N | 3.8% (inactive) |
| N=C(N)SCCc1cnc[nH]1 | -8.13% (inactive) |
| C=CC[C@H](N)C(=O)O | 8.91% (inactive) |
| N[C@H](C(=O)O)[C@H](Cc1ccccc1)C(=O)O | -2.28% (inactive) |
| NC(N)=N[C@@H](CCC(=O)O)C(=O)O | -3.85% (inactive) |

| Compound | activation |
| --- | --- |
| CC(=O)O[C@H]1Cc2ccccc2N(C(N)=O)c2ccccc21 | -7.64% (inactive) |
| CC(N)=O | -10.2% (inactive) |
| Nc1ccc(N2C(=O)c3ccccc3C2=O)c(Cl)c1 | -12.2% (inactive) |
| N[C@H](C(=O)O)[C@H]1C[C@@H]1C(=O)O | -4% (inactive) |
| CN1C2CCC1CC(OC(c1ccccc1)c1ccccc1)C2 (stereo not drawn) | -8.16% (inactive) |
| N[C@H](C(=O)O)[C@H](O)C(=O)O | -2.77% (inactive) |
| CCCCCC(O)CCCC(=O)O (stereo not drawn) | -10.8% (inactive) |
| CCCCCCCCCCCCCCC[C@H](O)[C@H](N)CO | -31.1% (inactive) |
| OC[C@H]1O[C@@H](n2cnc3cncnc32)[C@H](O)[C@@H]1O | -2.9% (inactive) |
| c1ccc2nc(C3=NCCN3)ccc2c1 | 0.263% (inactive) |
| CCCCCCCCCC(=O)NC(CN1CCOCC1)[C@H](O)c1ccccc1 (stereo partly drawn) | -16.5% (inactive) |
| COc1ccccc1N1CCN(CCCNc2c(C)c(=O)n(C)c(=O)n2C)CC1 | 2.47% (inactive) |
| Nc1ccc(CCNc2ncnc3c2ncn3C2OC(CO)C(O)C2O)cc1 (stereo not drawn) | -5.19% (inactive) |
| CN(C)C(=O)/N=N/C(=O)N(C)C | -10.1% (inactive) |
| CCC(=O)N1CCN(C(=O)c2ccccc2)CC1 | -2.79% (inactive) |
| CCCn1c(=O)c2[nH]c(C3CCCC3)nc2n(CCC)c1=O | -0.79% (inactive) |
| O=C(O)/C(=C/c1c(C(=O)O)[nH]c2cc(Cl)cc(Cl)c12)c1ccccc1 | -2.01% (inactive) |
| CC1=C(C(=O)O)N2C(=O)[C@@H](NC(=O)C(N)C3=CCC=CC3)[C@H]2SC1 (stereo partly drawn) | -2.43% (inactive) |
| CCC1(O)CC2CN(CCc3c([nH]c4ccccc34)[C@@](C(=O)OC)(c3cc4c(cc3OC)N(C)C3[C@]45CCN4CC=C[C@@](CC)([C@@H](OC(C)=O)[C@]3(O)C(=O)OC)[C@H]45)C2)C1 (stereo partly drawn) | -29% (inactive) |

Source: PubChem BioAssay (NCATS)
